Experimental data reported in PubChem BioAssay AID1159580 (chemical genetic matrix, 2015).
Hit rate of the full screen: of about 5,500 compounds, about 2,000 (36%) were called active. Inconclusive results (about 18%) are left out. Cut-off read from the data, not from the text of the source: active = normalized growth mostly below about 0.91 (no sharp cut-off); inconclusive = no clear call, values can overlap the other calls; inactive = mostly above about 0.92. The list shows a part of the results.

Test: chemical genetic growth profiling, strain panel (AID 1159580);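 note: tested at 20 µM; growth read once vehicle control cultures reached saturation at 30 °C; 1 = growth at the plate median or of vehicle wells; lower values mean less growth of the strain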
Details: growth OD

Measured: normalized growth

C[C@](N)(Cc1ccc(O)c(O)c1)C(=O)O
active: S. cerevisiae deletion strains, locus YNL209W, strain ssb2, stronger effect = lower value 0.891 | S. cerevisiae deletion strains, locus YOL006C, strain TOP1, stronger effect = lower value 0.529 | S. cerevisiae deletion strains, locus YOR290C, strain snf2, stronger effect = lower value 0.86 | S. cerevisiae strains, strain wild type, stronger effect = lower value 0.9
inactive: S. cerevisiae deletion strains, locus YJR075W, strain HOC1, stronger effect = lower value 1.01 | S. cerevisiae deletion strains, locus YKL009W, strain mrt4, stronger effect = lower value 0.97 | S. cerevisiae deletion strains, locus YKL068W, stronger effect = lower value 0.997 | S. cerevisiae deletion strains, locus YKL085W, strain MDH1 (second series), stronger effect = lower value 0.983 | S. cerevisiae deletion strains, locus YKL085W, strain MDH1, stronger effect = lower value 0.983 | S. cerevisiae deletion strains, locus YKL160W, strain elf1, stronger effect = lower value 0.927 | S. cerevisiae deletion strains, locus YKL190W, strain CNB1, stronger effect = lower value 0.951 | S. cerevisiae deletion strains, locus YKR001C, strain vps1, stronger effect = lower value 0.979 | S. cerevisiae deletion strains, locus YKR026C, strain gcn3, stronger effect = lower value 0.986 | S. cerevisiae deletion strains, locus YKR091W, strain srl3, stronger effect = lower value 0.972 | S. cerevisiae deletion strains, locus YLL001W, strain dnm1, stronger effect = lower value 0.914 | S. cerevisiae deletion strains, locus YLL026W, stronger effect = lower value 0.984 | S. cerevisiae deletion strains, locus YLL041C, strain sdh2, stronger effect = lower value 0.994 | S. cerevisiae deletion strains, locus YLR027C, strain aat2, stronger effect = lower value 0.983 | S. cerevisiae deletion strains, locus YLR039C, strain RIC1, stronger effect = lower value 0.975 | S. cerevisiae deletion strains, locus YLR058C, strain SHM2, stronger effect = lower value 0.979 | S. cerevisiae deletion strains, locus YLR102C, strain apc9, stronger effect = lower value 1 | S. cerevisiae deletion strains, locus YLR113W, strain HOG1, stronger effect = lower value 1 | S. cerevisiae deletion strains, locus YLR221C, strain rsa3, stronger effect = lower value 0.911 | S. cerevisiae deletion strains, locus YLR258W, strain gsy2, stronger effect = lower value 0.959 | S. cerevisiae deletion strains, locus YLR262C, strain YPT6 (second series), stronger effect = lower value 0.892 | S. cerevisiae deletion strains, locus YLR262C, strain YPT6, stronger effect = lower value 0.878 | S. cerevisiae deletion strains, locus YLR268W, strain sec22, stronger effect = lower value 1.06 | S. cerevisiae deletion strains, locus YLR320W, strain mms22, stronger effect = lower value 0.944 | S. cerevisiae deletion strains, locus YLR330W, strain CHS5, stronger effect = lower value 0.982 | S. cerevisiae deletion strains, locus YLR342W, strain FKS1 (second series), stronger effect = lower value 0.861 | S. cerevisiae deletion strains, locus YLR342W, strain FKS1, stronger effect = lower value 0.967 | S. cerevisiae deletion strains, locus YLR357W, strain rsc2, stronger effect = lower value 0.92 | S. cerevisiae deletion strains, locus YLR370C, strain arc18, stronger effect = lower value 0.945 | S. cerevisiae deletion strains, locus YLR371W, strain rom2, stronger effect = lower value 0.983 | S. cerevisiae deletion strains, locus YLR384C, strain iki3, stronger effect = lower value 0.981 | S. cerevisiae deletion strains, locus YLR418C, strain cdc73, stronger effect = lower value 1 | S. cerevisiae deletion strains, locus YML016C, strain PPZ1, stronger effect = lower value 0.957 | S. cerevisiae deletion strains, locus YML032C, strain rad52, stronger effect = lower value 1.01 | S. cerevisiae deletion strains, locus YML120C, strain ndi1, stronger effect = lower value 0.915 | S. cerevisiae deletion strains, locus YML124C, strain tub3, stronger effect = lower value 0.993 | S. cerevisiae deletion strains, locus YMR058W, strain fet3, stronger effect = lower value 0.944 | S. cerevisiae deletion strains, locus YMR078C, strain ctf18, stronger effect = lower value 0.99 | S. cerevisiae deletion strains, locus YMR125W, strain sto1, stronger effect = lower value 0.941 | S. cerevisiae deletion strains, locus YMR129W, stronger effect = lower value 0.985 | S. cerevisiae deletion strains, locus YMR205C, strain PFK2, stronger effect = lower value 0.983 | S. cerevisiae deletion strains, locus YMR223W, strain ubp8, stronger effect = lower value 0.938 | S. cerevisiae deletion strains, locus YMR231W, strain pep5, stronger effect = lower value 0.988 | S. cerevisiae deletion strains, locus YMR263W, strain SAP30, stronger effect = lower value 1 | S. cerevisiae deletion strains, locus YMR307W, strain GAS1, stronger effect = lower value 0.765 | S. cerevisiae deletion strains, locus YNL067W, strain RPL9B, stronger effect = lower value 0.979 | S. cerevisiae deletion strains, locus YNL071W, strain lat1, stronger effect = lower value 0.978 | S. cerevisiae deletion strains, locus YNL128W, strain TEP1, stronger effect = lower value 0.896 | S. cerevisiae deletion strains, locus YNL153C, strain GIM3, stronger effect = lower value 1.01 | S. cerevisiae deletion strains, locus YNL183C, strain NPR1, stronger effect = lower value 0.976 | S. cerevisiae deletion strains, locus YNL233W, strain BNI4, stronger effect = lower value 0.972 | S. cerevisiae deletion strains, locus YNL248C, strain rpa49, stronger effect = lower value 0.979 | S. cerevisiae deletion strains, locus YNL250W, strain rad50, stronger effect = lower value 0.982 | S. cerevisiae deletion strains, locus YNL271C, strain bni1, stronger effect = lower value 0.989 | S. cerevisiae deletion strains, locus YNL298W, strain CLA4, stronger effect = lower value 0.999 | S. cerevisiae deletion strains, locus YNL307C, strain MCK1, stronger effect = lower value 0.996 | S. cerevisiae deletion strains, locus YNL322C, strain KRE1 (second series), stronger effect = lower value 0.96 | S. cerevisiae deletion strains, locus YNL322C, strain KRE1, stronger effect = lower value 0.984 | S. cerevisiae deletion strains, locus YNR049C, strain mso1, stronger effect = lower value 0.969 | S. cerevisiae deletion strains, locus YNR052C, strain pop2, stronger effect = lower value 0.991 | S. cerevisiae deletion strains, locus YOL012C, strain htz1 0.552 | S. cerevisiae deletion strains, locus YOL147C, strain pex11, stronger effect = lower value 0.989 | S. cerevisiae deletion strains, locus YOR001W, strain rrp6, stronger effect = lower value 1.02 | S. cerevisiae deletion strains, locus YOR061W, strain CKA2, stronger effect = lower value 0.938 | S. cerevisiae deletion strains, locus YOR069W, strain VPS5, stronger effect = lower value 0.991 | S. cerevisiae deletion strains, locus YOR070C, strain gyp1, stronger effect = lower value 0.988 | S. cerevisiae deletion strains, locus YOR080W, strain dia2, stronger effect = lower value 0.956 | S. cerevisiae deletion strains, locus YOR083W, strain WHI5, stronger effect = lower value 0.919 | S. cerevisiae deletion strains, locus YOR106W, strain vam3, stronger effect = lower value 0.885 | S. cerevisiae deletion strains, locus YOR136W, strain idh2, stronger effect = lower value 0.99 | S. cerevisiae deletion strains, locus YOR144C, strain elg1, stronger effect = lower value 1.01 | S. cerevisiae deletion strains, locus YOR184W, strain ser1, stronger effect = lower value 0.998 | S. cerevisiae deletion strains, locus YOR231W, strain MKK1, stronger effect = lower value 1.03 | S. cerevisiae deletion strains, locus YOR265W, strain rbl2, stronger effect = lower value 0.956 | S. cerevisiae deletion strains, locus YOR270C, strain vph1, stronger effect = lower value 0.965 | S. cerevisiae deletion strains, locus YOR316C, strain cot1, stronger effect = lower value 1 | S. cerevisiae deletion strains, locus YPL051W, strain arl3, stronger effect = lower value 0.947 | S. cerevisiae deletion strains, locus YPL055C, strain LGE1, stronger effect = lower value 0.915 | S. cerevisiae deletion strains, locus YPL078C, strain atp4, stronger effect = lower value 0.947 | S. cerevisiae deletion strains, locus YPL106C, strain sse1, stronger effect = lower value 0.882 | S. cerevisiae deletion strains, locus YPL240C, strain hsp82, stronger effect = lower value 0.979 | S. cerevisiae deletion strains, locus YPL241C, strain CIN2, stronger effect = lower value 0.966 | S. cerevisiae deletion strains, locus YPL256C, strain CLN2, stronger effect = lower value 1.08 | S. cerevisiae deletion strains, locus YPR119W, strain clb2, stronger effect = lower value 0.993 | S. cerevisiae deletion strains, locus YPR141C, strain kar3, stronger effect = lower value 0.987 | S. cerevisiae deletion strains, locus YPR163C, strain tif3, stronger effect = lower value 1 | S. cerevisiae deletion strains, locus YPR167C, strain met16, stronger effect = lower value 0.997 | S. cerevisiae deletion strains, strain wtn01, stronger effect = lower value 1.01
